Screening results (PubChem BioAssay)
This is a sample that favours compounds with a hit; in the whole collection about 2.4% have one here.
CHO-K1 Ca ag: nonselective activator or artifact in parental CHO-K1 cells. activation, % at 3 µM. hit rate 0.48% among 360,000. Fluo-8 calcium fluorescence; scaled to maximal ATP response, vehicle zero. AID 602248; in the data active means activation above about 15%;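 further: untransfected CHO-K1 host cells lacking M1 receptor as counterscreen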
CHRM1 antagonist: blocks human M1 muscarinic receptor; inhibition, % at 3 µM; hit rate 1.3% among 360,000; AID 588852; CHO-K1 hM1, Fluo-8 calcium fluorescence, ACh EC80 antagonist;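 active means percent inhibition above its own plate's cutoff, namely the mean of that plate's compound wells plus 3 SD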;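 further: peak over basal fluorescence ratio during 140 s after agonist addition; 0% = ACh EC80 plus DMSO and 100% = DMSO alone without agonist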
Target sequence (P11229 whole entry, looked up): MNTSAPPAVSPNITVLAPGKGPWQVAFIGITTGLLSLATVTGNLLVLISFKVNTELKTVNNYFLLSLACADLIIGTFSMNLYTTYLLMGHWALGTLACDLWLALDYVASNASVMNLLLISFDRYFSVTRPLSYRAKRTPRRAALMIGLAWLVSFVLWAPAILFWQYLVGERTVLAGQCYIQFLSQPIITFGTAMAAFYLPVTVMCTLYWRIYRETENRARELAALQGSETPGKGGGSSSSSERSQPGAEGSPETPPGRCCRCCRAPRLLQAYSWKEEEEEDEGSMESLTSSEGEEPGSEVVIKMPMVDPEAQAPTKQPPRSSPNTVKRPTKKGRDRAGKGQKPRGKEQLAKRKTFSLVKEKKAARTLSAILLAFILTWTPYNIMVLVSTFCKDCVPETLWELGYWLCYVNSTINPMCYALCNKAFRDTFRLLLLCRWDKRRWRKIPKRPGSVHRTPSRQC
CHRM1 PAM: potentiates human M1 receptor response to acetylcholine; CHO-K1 hM1, Fluo-8 calcium fluorescence, ACh EC20; 0% = ACh EC20, 100% = maximal ACh; activation, % at 3 µM; hit rate 0.088% among 360,000; in the data active means activation above about 19%, passing the limit was not always enough
M1 ag: activates human CHRM1 receptor; P11229; CHO-K1 hM1, Fluo-8 calcium fluorescence, agonist mode; 0% DMSO, 100% acetylcholine EC100; activation, % at 3 µM; hit rate 0.33% among 360,000; AID 588814;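 active means activation above the run's mean compound activation plus 3 SD, cut at about 16% in these data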;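 further: peak over basal fluorescence ratio within a 140 s kinetic read after compound addition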
CHO-K1 Ca PAM: counter-screen for M1 PAMs: effect in parental CHO-K1 cells; ATP EC20, Fluo-8 calcium fluorescence; 0% at ATP EC20, 100% at ATP max; activation, % at 3 µM; hit rate 0.02% among 360,000; AID 602247;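 active means activation above the run cutoff, the mean activation of all test compounds plus 3 SD, cut at about 40% in these data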;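 further: peak over basal fluorescence ratio in a 140 s read after ATP addition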
CHO-K1 Ca antag: M1 antagonist counterscreen hit in parental CHO-K1 cells | ATP-induced calcium, Fluo-8 fluorescence | inhibition, % at 3 µM | hit rate 0.6% among 360,000 | AID 602250;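 active means inhibition above a per-plate cutoff, the plate's mean sample inhibition plus 3 SD, cut at about 24% in these data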;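 further: 0% = DMSO plus EC80 ATP and 100% = DMSO alone without ATP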
* hit, by the source's call; . = not tested or not shown.

SMILES	CHO-K1 Ca ag	CHRM1 antagonist	CHRM1 PAM	M1 ag	CHO-K1 Ca PAM	CHO-K1 Ca antag
C=CCn1c(=S)[nH]c2cc(C(=O)Nc3ccc(F)cc3)ccc2c1=O	8	23*	-21	4	6	-4
O=C1C(=O)N(C/C=C/c2ccccc2)c2ccccc21	1	-17	17	24*	8	-15
Cc1nc(NC(=O)COC(=O)CCc2ccccc2)c(Cl)cc1Cl	-1	-14	25*	2	-8	-2
O=C(Nc1ccc(Cc2ccncc2)cc1)C1CCC(N2C(=O)C3C4C=CC(C4)C3C2=O)CC1 (stereo not drawn)	18*	-10	-11	6	-1	2
Cc1ccc(C(NC(=O)C2CCN(CCOc3ccccc3)CC2)c2ccccn2)cc1 (stereo not drawn)	1	33*	-24	-9	10	-14
COC(=O)c1cccc(NC(=O)Nc2ccc(Cl)c(Cl)c2)c1	16*	43*	-23	4	-7	21
CCOc1ccc(-c2cc(C(=O)NCc3ccc(C(F)(F)F)cc3)[nH]n2)c(C)c1	0	2	-3	-3	-8	0
Cc1ccccc1C(=O)NNC(=S)NC(=O)c1ccccc1	55*	13	-18	63*	-13	5
CC(CCc1ccccc1)NCC#N (stereo not drawn)	0	-6	-1	3	16	-12
CC1CC(C)CN(c2ccc(-n3cnnn3)cc2[N+](=O)[O-])C1 (stereo not drawn)	0	-11	4	-5	19	-10
CC(=O)Nc1ccc(NC(=O)Nc2cccc(Cl)c2)cc1	2	-12	10	-1	7	-6
CCCCCCn1cc(CN2CC(N3CCN(CCN(C)C)CC3)CS2(=O)=O)nn1 (stereo not drawn)	1	.	.	.	20	-25
S=C(NCCC(c1ccccc1)c1ccccc1)Nc1cccc(Cl)c1	6	7	-7	0	-4	26*
O=C(Nc1ccn(CCCN2CCN(Cc3ccc(F)cc3)CC2)c(=O)n1)OCc1ccccc1	1	39*	-26	-10	5	3
CSc1ccc(OC2(C)CCN(Cc3ccccc3)C2)cc1 (stereo not drawn)	0	28*	-22	-8	-12	-1
Oc1ccc(Cl)cc1CNCc1ccc(Cl)cc1	4	-8	6	11	12	-23
O=C(CC1C[C@H](C(=O)N2CCCCC2)[C@@]2(CCc3ccccc3)c3[nH]c4ccccc4c3CCN2C1=O)NCCCn1ccnc1 (stereo partly drawn)	0	-4	-1	-11	12	-8
O=C(O)CCNC(=O)CCCn1nnc2ccccc2c1=O	0	-7	7	-2	10	-10
CCC1CCCCN1CCCNC(=O)c1ccc2c(c1)N(Cc1c(F)cccc1Cl)C(=O)CS2 (stereo not drawn)	0	100*	-22	-5	-10	-14
CC(NC(=O)C12CC3CC(CC(C3)C1)C2)C(=O)NN=Cc1ccc([N+](=O)[O-])o1 (stereo not drawn)	0	102*	9	-9	8	-2
CC(Oc1ccccc1Cl)C(=O)Nc1ccc(S(=O)(=O)N2CCCC2)cc1 (stereo not drawn)	4	91*	-27	-3	13	0
COc1ccc(/C=N/Nc2ccc([N+](=O)[O-])cc2)cc1O	3	8	-5	0	-10	7
C=CCn1c(SCCOC)nc2c1c(=O)[nH]c(=O)n2C	1	-10	6	-4	22	-9
CCc1ccc(Cn2nnc(C(=O)Nc3cccc(C)c3)c2N)cc1	1	-9	7	9	-10	4
C[N+]1(C)CCC(=C2c3ccccc3CC(=O)c3sccc32)CC1	0	95*	-26	-6	-8	16
SMILES	CHO-K1 Ca ag	CHRM1 antagonist	CHRM1 PAM	M1 ag	CHO-K1 Ca PAM	CHO-K1 Ca antag
CCCN1C(=O)/C(=C/c2ccc(N3CCCC3)c(C)c2)NC1=S	54*	59*	-8	47*	0	60*
CN(C)c1ccc(C=Cc2nccc3ccccc23)cc1	20*	41*	-36	27*	-3	25*
CCC1CCCCN1CCCNS(=O)(=O)c1ccc2c(c1)oc(=O)n2C (stereo not drawn)	1	23	-9	-5	-12	0
CC(OC(=O)CNC(=O)c1ccc2ccccc2c1)C(=O)NC1CCCCC1C (stereo not drawn)	18*	-9	4	1	16	7
COc1ccc(N2CCN(C(=O)CN3C(=O)NC4(CCCCC4C)C3=O)CC2)cc1 (stereo not drawn)	0	-6	10	-1	-8	-8
COC(=O)CCC(=O)OC1(C)C(=O)C=C2C=C(C3CC3)N(c3ccccc3)C=C2C1=O (stereo not drawn)	-1	28*	-18	-5	-21	22
CN(Cc1c(C(=O)N/N=C/c2cccs2)nnn1-c1nonc1N)c1ccccc1	5	-6	2	2	19	-15
Fc1cccc(Cc2noc(CN3CCSCC3)n2)c1	1	-8	11	-9	17	-20
COc1ccccc1NC(=O)CN(c1ccccc1C)S(C)(=O)=O	1	-19	13	-3	23	-10
O=S(=O)(c1ccccc1)N1CCN(Cc2c(O)ccc3ccccc23)CC1	4	21	-12	-3	-6	5
CCN(CC)CCSc1nnc2c3cc(F)ccc3n(Cc3ccccc3)c2n1	0	14	-21	-11	0	-5
Cc1c(CC(=O)N[C@@H](C)C(=O)O)c(=O)oc2c(C)c3occ(-c4ccccc4)c3cc12	0	-26	31*	-1	15	-9
C1=NN(c2ccccc2)C=NN1c1ccccc1	1	-11	7	-2	22	-15
COCCn1c(N)c(N(Cc2ccccc2)C(=O)c2ccc(N3CCCC3=O)cc2)c(=O)[nH]c1=O	0	-8	11	-2	-5	0
O=C(NCCc1cccc(Cl)c1)c1cccc(-n2cnnn2)c1	0	-3	2	-6	10	6
COc1ccc2[nH]cc(CCNC(=O)CS(=O)(=O)Cc3ccccc3)c2c1	3	-1	0	-3	22	-18
CCOC(CCNC(=O)c1cn(CCOC)c(=O)c2c1c1ccccc1n2C)OCC	3	-9	0	-4	7	-5
O=C(CN1c2cccc3cccc(c23)S1(=O)=O)N1CCCCC1	0	-2	0	-3	2	-6
Cn1c(CSCc2ccc(F)cc2)nnc1SCC(=O)Nc1nccs1	5	6	1	0	9	26*
